Out of some 220,000 compounds screened, about 1,500 (0.68%) were called active. What follows is part of a selection rich in actives, with near analogues and random picks from the rest. Unmarked numbers belong to inactive results.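 How the source made its calls: active means Hck-Nef kinase inhibition above about 50% (limit read from the data); inactive means inhibition below that limit.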
What follows are molecules tested against Tyrosine-protein kinase HCK (Homo sapiens) (UniProt P08631) (assay: Hck:Nef complex kinase activity blockers – biochemical, Z-Lyte FRET, 384-well, Hck-YEEI, primary screen (AID 463187;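 further: 0% = DMSO with Hck plus Nef and 100% = Hck alone without Nef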)). Settings: Recombinant Hck-YEEI plus Nef, Z-Lyte FRET kinase assay; at 20 µM; stronger effect = higher value.
Chain of Tyrosine-protein kinase HCK (Homo sapiens) (P08631 whole entry, looked up): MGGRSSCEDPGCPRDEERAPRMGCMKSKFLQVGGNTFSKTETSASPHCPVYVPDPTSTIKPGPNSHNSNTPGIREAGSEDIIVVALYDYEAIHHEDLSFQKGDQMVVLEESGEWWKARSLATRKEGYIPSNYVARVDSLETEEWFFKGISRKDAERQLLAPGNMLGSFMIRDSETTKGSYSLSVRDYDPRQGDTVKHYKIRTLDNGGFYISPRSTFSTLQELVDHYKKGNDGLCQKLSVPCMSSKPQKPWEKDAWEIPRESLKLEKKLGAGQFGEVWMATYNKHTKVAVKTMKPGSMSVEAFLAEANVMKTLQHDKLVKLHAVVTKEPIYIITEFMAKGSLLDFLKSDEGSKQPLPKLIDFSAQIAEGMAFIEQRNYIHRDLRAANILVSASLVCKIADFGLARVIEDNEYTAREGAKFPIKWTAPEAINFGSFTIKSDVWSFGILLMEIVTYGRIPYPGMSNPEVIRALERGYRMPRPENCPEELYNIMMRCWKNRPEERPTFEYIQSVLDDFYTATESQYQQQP

Row | Structure (SMILES) | inhibition
1 | Cc1cc(C)c2c(n1)nn1c(N3CCN(c4cccc(Cl)c4)CC3)cc(C)nc21 | 35.2%
2 | Cc1c(CCOC(=O)CC23CC4CC(CC(C)(C4)C2)C3)sc[n+]1Cc1ccc([N+](=O)[O-])cc1 | 6.69%
3 | COc1c(O)cc2oc(-c3ccc(O)c(O)c3)cc(=O)c2c1O | 97.3% (active)
4 | Cc1ccc2nc(-c3cccc(Br)c3)cc(C(=O)Nn3cnnc3)c2c1 | -7.45%
5 | O=C(NCC1CCCCC1)c1cc(S(=O)(=O)N2CCCCC2)ccc1N1CCOCC1 | 19.1%
6 | CCS(=O)(=O)C1=NSC2=NC(=O)/C(=C\c3cc(C)n(-c4cccc(OC)c4)c3C)C(=N)N21 | 55.1% (active)
7 | CC(CNc1ccc([N+](=O)[O-])c2cccnc12)Nc1c([N+](=O)[O-])cc(C(F)(F)F)cc1[N+](=O)[O-] (stereo not drawn) | -2.43%
8 | CC1CCCN(CCOCCOc2ccccc2-c2ccccc2)C1 (stereo not drawn) | 0.832%
9 | CC(C)n1c(-c2cccs2)nc2ccccc21 | 10.6%
10 | Cc1cc(Br)ccc1SCC(=O)OCC(=O)NCc1ccc2c(c1)OCO2 | -1.74%
11 | Cc1ccc(C)c(SCc2nc3sc(C(=O)O)c(C)c3c(=O)[nH]2)c1 | 30.6%
12 | CC(C)Cn1cnc2c1c(=O)n(CC(O)c1ccccc1)c(=O)n2CC(C)C (stereo not drawn) | 1.05%
13 | Cc1ccc(-c2nn(-c3ccccc3)cc2/C=C/C(=O)Nc2cccc(S(N)(=O)=O)c2)cc1 | 14.1%
14 | Cc1ccc(CSc2nnc(-c3cnccn3)n2C)cc1 | 20.9%
15 | O=C(N/N=C/c1ccco1)c1ccc(NC(=O)C2CC2)cc1 | 1.97%
16 | CC(=O)Nc1cc2ccc(OC(C)=O)cc2oc1=O | 23.3%
17 | Clc1ccccc1CSc1nnc(-c2ccco2)c(-c2ccco2)n1 | 21.2%
18 | CC1CN(S(=O)(=O)c2ccccc2)C(C)CN1S(=O)(=O)c1ccccc1 (stereo not drawn) | 2.18%
19 | COc1ccc(-c2cc(C(=O)NCCCn3ccnc3)no2)cc1 | -9.96%
20 | O=C(c1cnn(-c2ccc(Cl)cc2)c1)c1ccccc1O | 17%
21 | Cc1ccc2nc(-c3ccccc3)cc(C(=O)O)c2c1 | 3.19%
22 | CCOC(=O)CSc1nc2ccc(C)cc2[nH]1 | 10.3%
23 | Nc1ccc(-c2nnc(-c3ccc(-c4ccccc4)cc3)o2)cc1 | 2.48%
24 | CC(=O)Nc1ccc(Nc2c3ccccc3nc3ccccc23)cc1 | 12.8%

Row | Structure (SMILES) | inhibition
25 | COc1ccc2oc(=O)c(C(=O)O)cc2c1 | -0.521%
26 | CCc1ccc(CNC(=O)C2CCCN(c3nc4ccccc4o3)C2)cc1 (stereo not drawn) | -20.1%
27 | Cc1ccc(N(CC(=O)Nc2cc(C)cc(C)c2)S(=O)(=O)c2cccc3nonc23)cc1 | 2.67%
28 | Cc1c(-c2cccc(Cl)c2)nc2ccccc2c1C(=O)OCC(=O)N(C)C1CCS(=O)(=O)C1 (stereo not drawn) | -3.32%
29 | CCCc1nc2ccccc2c(C(=O)OCC(=O)c2ccc3c(c2)NC(=O)CO3)c1CC | -1.08%
30 | Brc1ccc(CSc2ccc(-c3ccco3)nn2)cc1 | 22.4%
31 | O=C(COC(=O)c1ccccc1NC(=O)c1ccco1)Nc1ccc2c(c1)OC(F)(F)O2 | 5.95%
32 | C=CCn1c(N)c(S(=O)(=O)c2cccs2)c2nc3ccccc3nc21 | 21.6%
33 | O=C(NCc1csc(-c2cccs2)n1)C1CC1 | -1.15%
34 | CCC1=NN2C(=N)/C(=C/c3cc(C)n(-c4ccccc4)c3C)C(=O)N=C2S1 | 15.3%
35 | Clc1ccc2c(c1)C1=C(C(c3ccncc3)O2)C(c2ccc(Br)cc2)n2ncnc2N1 (stereo not drawn) | 83.6% (active)
36 | O=C(O)Cc1sc(-c2ccccc2)nc1-c1cccs1 | -10.1%
37 | Brc1ccc(C2=CC(c3ccco3)n3ncnc3N2)cc1 (stereo not drawn) | -4.23%
38 | Cc1ccc(C)c(NC(=S)NCC(c2cccnc2)N2CCOCC2)c1 (stereo not drawn) | 0.595%
39 | CC(C)n1cnc2c(Nc3cccc(Cl)c3)nc(N(CCO)CCCO)nc21 | 112% (active)
40 | CCOC(=O)COc1cc(O)c2c(=O)cc(-c3ccccc3)oc2c1 | 20.1%
41 | Cc1ccc2nc(-c3ccncc3)cc(C(=O)Nc3ccc(OC(F)F)cc3)c2c1 | 53.4% (active)
42 | Cc1cccn2c(=O)c3cc(C#N)c(=O)n(CCCN4CCOCC4)c3nc12 | 178% (active)
43 | CCC(C)(C)NC(=O)CN(Cc1cccs1)C(=O)CNS(=O)(=O)c1ccc(F)cc1 | 15.6%
44 | Cc1cc(C)nc(NNC2=CC(=O)CC(C)(C)C2)n1 | 22.8%
45 | Cc1ccc(-n2c(C)cc(/C=N/Nc3ccc([N+](=O)[O-])cn3)c2C)c(C)c1 | 0.189%
46 | CCn1c(=O)c2cc(C(=O)Nc3cccc(C(C)=O)c3)sc2c2ccccc21 | 53.6% (active)
47 | CO/N=C(\N)c1ccc([N+](=O)[O-])cc1 | 3.14%
48 | C=C(C)COc1ccc(-c2nc(N)ncc2-c2ccccc2OC)c(O)c1 | 68.8% (active)

Row | Structure (SMILES) | inhibition
49 | CCOc1ccccc1C1C(C(=O)OC)=CN(C)C=C1C(=O)OC | 71.8% (active)
50 | CCCNC(=O)N1CCN(C(=O)NCCC)CC1 | 0.793%
51 | O=C(COc1ccc([N+](=O)[O-])cc1)Nc1ccc(N2CCCC2)cc1 | 1.04%
52 | Cc1ccc(SC(CC(=O)c2ccc(C(C)(C)C)cc2)C(=O)O)cc1 (stereo not drawn) | 73.6% (active)
53 | COc1ccccc1N=Cc1c(O)c2ccccc2oc1=O | 0.48%
54 | COc1ccc(NC(=O)c2oc3ccc(S(=O)(=O)N4CCOCC4)cc3c2C)cc1 | -8.31%
55 | Cc1nn(Cc2ccc(C(=O)N3N=C(C(F)F)CC3(O)C(F)F)cc2)c(C)c1[N+](=O)[O-] (stereo not drawn) | -2.69%
56 | O=C(COc1ccccc1F)NNC(=O)c1ccc(N2CCCCC2)c([N+](=O)[O-])c1 | 2.35%
57 | c1ccc(CSc2nnc(-c3ccco3)c(-c3ccco3)n2)cc1 | 61.4% (active)
58 | C=C(C)COc1ccc(-c2n[nH]c(C)c2-c2ccccc2OC)c(O)c1 | 12.1%
59 | CC1=CC(C)(C)NC(=S)N1c1ccccc1 | -1.08%
60 | N#Cc1c(-c2ccc(F)cc2)cc(C2CC2)nc1SCC(=O)c1cccs1 | 3.07%
61 | Cc1cccc(NS(=O)(=O)c2ccc(C)c(C(N)=O)c2)c1 | -7.85%
62 | Cc1ccc2nc(S(=O)(=O)O)[nH]c2c1 | -5.86%
63 | O=c1cc(-c2ccccc2)[nH]c2cc(F)ccc12 | 2.23%
64 | CCc1ccc(NC(=O)N[C@H](C(=O)O)C(C)CC)cc1 (stereo partly drawn) | -2.07%
65 | CCOC(=O)COc1cc(OCC(=O)OCC)c2c(=O)cc(-c3ccccc3)oc2c1 | -0.0489%
66 | COc1ccc(NC(=O)COc2ccc(C(=O)OCC(=O)N(C)C3CCS(=O)(=O)C3)cc2OC)cc1 (stereo not drawn) | -34.5%
67 | COc1ccc(CCNCC(O)Cn2ccc3ccccc32)cc1OC (stereo not drawn) | 37.4%
68 | CCOc1ccc(N2C(=O)Nc3ccccc3C2(O)C(=O)NCc2ccco2)cc1 (stereo not drawn) | 20.7%
69 | Cc1ccc(OCCCC(=O)NC(C)c2ccccc2)c(C)c1 (stereo not drawn) | -1.04%
70 | O=C(CN1CCN(c2ccc(O)cc2)CC1)Nc1cc(S(=O)(=O)N2CCOCC2)ccc1Cl | 12.6%
71 | CCc1nnc(NC(=O)/C=C/c2ccc(C)o2)s1 | 2.58%
72 | Cc1ccc(/C=C/C(=O)Nc2ccc([N+](=O)[O-])c(NC(=O)/C=C/c3ccc(C)o3)c2)o1 | 79.2% (active)

Row | Structure (SMILES) | inhibition
73 | Cc1ccc(N2C(=O)CC(Nc3cccc4ccccc34)C2=O)cc1 (stereo not drawn) | 20.6%
74 | CC1=NN(/C(=N\c2nnc(C)s2)Nc2ccccc2)[C@H](c2ccc(C)cc2)S1 | -3.06%
75 | COC(=O)CN1C(=S)N(c2ccccc2)C(=O)C1CC(=O)Nc1ccc(Cl)cc1 (stereo not drawn) | 2.46%
76 | Cc1cc(/C=N/n2cnnc2)c(C)n1-c1cccc(C(=O)O)c1 | -0.934%
77 | COC(=O)Cc1cc(=O)oc2c(C)c(O)ccc12 | 58.3% (active)
78 | COc1ccc(CCNC(=O)COC(=O)/C=C/c2cccs2)cc1OC | 19.3%
79 | O=C(CSc1cccc2cccnc12)N/N=C/c1cccnc1 | 51.3% (active)
80 | O=C(Cc1ccccc1)Nc1cccc(C(=O)N/N=C/c2ccco2)c1 | 54.9% (active)
81 | O=C(N/N=C/c1ccc([N+](=O)[O-])cc1)C(=O)N1CCCC1 | 6.04%
82 | COc1cccc(CN(C)CC(=O)Nc2ccccc2C(=O)Nc2ccccc2)c1 | 4.04%
83 | CCn1c(SCC(=O)Nc2ccc(S(=O)(=O)Nc3onc(C)c3C)cc2)nnc1-c1ccccc1 | 0.636%
84 | CC(C)OC(=O)Cn1nc(C(F)(F)F)c2c1CCCC2 | 22.4%
85 | O=C(COC(=O)CSc1nnc(-c2ccc(Cl)cc2)o1)Nc1cc(Cl)cc(Cl)c1 | 3.81%
86 | CCOc1ccccc1NC(=O)c1cc(S(=O)(=O)N2CCC3(CC2)OCCO3)ccc1F | 2.23%
87 | CCN(CC)CCn1c(N)c(S(=O)(=O)c2ccccc2)c2nc3ccccc3nc21 | 11.1%
88 | O=C1c2ccccc2NC(c2ccccc2O)N1NS(=O)(=O)c1ccccc1 (stereo not drawn) | 24.7%
89 | O=C(Nc1ccc(Cl)cc1)Nc1ccc(Oc2cccnc2)nc1 | -9.14%
90 | COc1ccc(/C=C2/C(=O)OCc3cc(OC)c(OC)cc32)c(OC)c1 | 1.93%
91 | Cc1cccc(/C(N)=N/OC(=O)c2ccccc2Cl)c1 | 5.79%
92 | Cc1ccc(S(=O)(=O)c2c(N)n(C)c3nc4ccccc4nc23)cc1 | 52.7% (active)
93 | CC(C)(C)OC(=O)NCCCCCC(=O)N/N=C/c1coc2ccccc2c1=O | 76.3% (active)
